Compound activity (PubChem BioAssay)
CYP2C19 inh: human CYP2C19 inhibition; AID 778; inhibition, % at 5 µM; hit rate 21% among 96,000; CYP2C19 Supersomes, luciferin-H EGE luminescence, 30 min;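 active = CYP2C19 inhibition above a set limit at 5 µM in the primary screen, cut at about 50% in these data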
Target sequence (P33261 whole entry, looked up): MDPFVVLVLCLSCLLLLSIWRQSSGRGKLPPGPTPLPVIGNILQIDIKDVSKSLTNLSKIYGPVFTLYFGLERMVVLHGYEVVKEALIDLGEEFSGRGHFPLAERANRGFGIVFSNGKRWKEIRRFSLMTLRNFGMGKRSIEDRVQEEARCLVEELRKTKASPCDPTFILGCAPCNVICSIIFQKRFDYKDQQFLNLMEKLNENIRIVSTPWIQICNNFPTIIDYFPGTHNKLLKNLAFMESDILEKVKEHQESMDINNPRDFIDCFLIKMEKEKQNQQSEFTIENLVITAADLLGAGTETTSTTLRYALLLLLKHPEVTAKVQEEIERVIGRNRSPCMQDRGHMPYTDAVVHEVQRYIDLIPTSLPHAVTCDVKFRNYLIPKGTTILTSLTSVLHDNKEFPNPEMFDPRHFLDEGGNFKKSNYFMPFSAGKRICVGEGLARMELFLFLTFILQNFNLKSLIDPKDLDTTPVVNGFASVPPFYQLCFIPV
CYP2C9 act: increases human cytochrome P450 2C9 activity. P11712. recombinant CYP2C9, luciferin-H conversion, luminescence; hits give high values; factor 1 = untreated enzyme, 0 = blocked. activation factor at 5 µM. hit rate 1.4% among 96,000;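 active = activation factor of 2 or more for CYP2C9 at a 5 µM dose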
CYP2C19 activ: activators of human cytochrome P450 2C19; P33261; recombinant CYP2C19, luciferin-H EGE luminescence; hits give high values; 0 = fully inhibited enzyme, 1 = untreated enzyme; activation factor at 5 µM; 96,000 tested, under 10 active; AID 1025;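 active = activation factor of at least 2 at 5 µM in the primary screen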
CYP2C9 inh: inhibitors of human CYP2C9; inhibition, % at 5 µM; hit rate 20% among 96,000; CYP2C9 Supersomes, luciferin-H conversion, luminescence;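 active = blocking of liver enzyme CYP2C9 beyond about 50% at 5 µM, limit read from the data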
PLAP activator: human PLAP activation; P05187; purified PLAP enzyme, luminescent substrate read-out; hits give high values; activation fold at 20 µM; hit rate 1.2% among 96,000; AID 696; in the data active = activation fold above about 2
Each line names hits and unclear results; the compound was inactive in the other large screens. Hits are enriched below; roughly 31% of the tested compounds scored in any of these assays.

CNS(=O)(=O)c1cccc(C(=O)Nc2cccc(Cl)c2)c1	CYP2C19 inh 69.7, CYP2C9 inh 62.3
Cc1cccc(-n2c(N)cc(=O)nc2SCC(=O)Nc2nnc(C)s2)c1	none
CCN(C(=O)CSc1ncccc1C(=O)OC(C)C)c1cccc(C)c1	CYP2C19 inh 53
Cc1c(C)n(C(=O)CSc2ncn[nH]2)c2ccccc12	CYP2C19 inh 59
O=C(NCc1cccnc1)C1CC(c2ccc(F)cc2)=NO1 (centres undefined)	none
CS(=O)(=O)N1CCN(C(=O)c2ccccc2)C1	none
COc1ccc2c(c1)N(C(=O)CSc1n[nH]c(C)n1)C(C)(C)C=C2C	none
c1ccc2c(c1)c1ccccc1n1c(-c3ccc4c(c3)OCO4)nnc21	none
CC1(C)CC(=O)C2=C(C1)Oc1nc3ccccc3cc1C2C(C#N)C#N (centres undefined)	CYP2C9 inh 60
O=C(Cn1c(=O)oc2cc(S(=O)(=O)N3CCCC3)ccc21)NC1CCCc2ccccc21 (centres undefined)	CYP2C9 inh 58 (no result: PLAP activator)
CCn1c(SCc2ccc(C(=O)OC)o2)nc2sc3c(c2c1=O)CCCC3	none
CC(=O)C1=C(C)NC(SCSc2ccccc2)=C(C#N)C1c1cccnc1 (centres undefined)	CYP2C19 inh 83, CYP2C9 inh 66
Cc1cc(C)cc(N2CC(c3nc4ccccc4n3C)CC2=O)c1 (centres undefined)	none
NS(=O)(=O)c1ccc(CCNc2ncnc3c2c(-c2ccccc2)cn3-c2ccc(F)cc2)cc1	CYP2C9 inh 57
COc1ccc(S(=O)(=O)NCCSCc2ccco2)cc1Cl	CYP2C19 inh 95, CYP2C9 act 2.1
O=S(=O)(NCCc1ccccn1)c1ccc(F)c(F)c1	CYP2C19 inh 85
COc1cc(C)ccc1S(=O)(=O)N1CCN(C23CC4CC(CC(C4)C2)C3)CC1	none
C=CCN1C(=O)C(O)=C(C(C)=O)C1c1ccccc1F (centres undefined)	none
S=C(NCc1ccco1)N1CCN(Cc2ccc(Cl)cc2Cl)CC1	none
COC(=O)c1ccc(NC(=O)CN2C(=O)CNC2=O)cc1	none
C=CCN=C(NC#N)SCCc1ccccc1	CYP2C19 inh 93.3, CYP2C9 inh 51.6
COc1cc(NC(=O)Cn2c(C)cc3ccccc3c2=O)cc(OC)c1OC	none
Cc1ccc(-n2nnnc2SC(C)C(N)=O)c(C)c1 (centres undefined)	none
Cc1cc(C(=O)CSc2nnnn2-c2ccc(O)cc2)c(C)n1Cc1ccc2c(c1)OCO2	CYP2C19 inh 99
O=C(Nc1ccccc1Cl)N1CCN(c2ccc3nnc(-c4ccc(F)cc4)n3n2)CC1	CYP2C9 inh 66.5
Cc1ccccc1N(CC(=O)Nc1ccccc1C(=O)O)S(C)(=O)=O	CYP2C9 inh 89
CC(=O)Nc1ccc(NC2=CC(=O)CC(C)(C)C2)cc1	none
COc1ccc(S(=O)(=O)N2CCC(C(=O)N3CCCCCC3)CC2)cc1	CYP2C19 inh 84.6, CYP2C9 act 2.5
O=C(CCCn1c(=S)[nH]c2cc3c(cc2c1=O)OCO3)N1CCN(c2ccccn2)CC1	none
Clc1nc2sccn2c1/C=N/n1cnc2ccccc21	none
Cc1ccccc1OCCCn1c(=O)sc2ccccc21	CYP2C9 inh 55
Cn1c(C(=O)Nc2ccccc2)cc2sccc21	none
O=C(CCCCCn1c(SCC(=O)c2ccccc2)nc2ccccc2c1=O)NCc1ccco1	CYP2C19 inh 82, CYP2C9 inh 98
CN(C(=O)C1CCCO1)c1nnc(-c2ccncc2)s1 (centres undefined)	CYP2C19 inh 98
COc1ccccc1NC(=S)NNC(=O)c1ccc(O)cc1	PLAP activator 2.4
Cc1cc(N2CCN(c3cccc(C(F)(F)F)c3)CC2)n2nc(C)nc2n1	none
CN(C)c1ccc(-n2cc3c(=O)n(C)c(=O)n(C)c3c2)cc1	CYP2C9 inh 75.9
Nc1nc(CN2CCc3ccccc3C2)nc(Nc2ccccc2)n1	CYP2C9 inh 51.5
Cc1sc2nc(SCC(=O)NCc3ccco3)n(Cc3ccccc3)c(=O)c2c1C	CYP2C9 inh 59.3
COc1cc(-c2cn(S(=O)(=O)c3cccc4nsnc34)nc2N)cc(OC)c1OC	CYP2C19 inh 95.6, CYP2C9 inh 87.6
NC(=S)n1[nH]c(-c2ccc([N+](=O)[O-])cc2)c(N=Nc2ccc(O)cc2)c1=O	CYP2C9 inh 76
CC1=NN(c2nc(C)cc(C)n2)C(=O)C1CCC(C)C (centres undefined)	PLAP activator 2.3
O=C(Nc1cccc(Cl)c1Cl)c1ccncc1	CYP2C19 inh 90, CYP2C9 inh 69
CCCc1[nH][nH]c(=O)c1C(c1ccccc1)C(C#N)C#N (centres undefined)	CYP2C19 inh 58, CYP2C9 inh 62
O=C(CSc1n[nH]c(-c2ccccc2)n1)Nc1ncc(Br)cc1Br	CYP2C19 inh 86.8, CYP2C9 inh 88.0
CCOC(=O)c1sc(C(=O)OCC)c(OCCO)c1OCCO	none
Cn1c(SCc2nc(-c3cccs3)no2)nnc1C1CCCCC1	CYP2C19 inh 78
Cc1ccccc1-c1nc(CS(=O)(=O)CC(=O)NCc2ccc3c(c2)OCO3)c(C)o1	none
O=S(=O)(Nc1ccc(O)c(Sc2nc3ccccc3s2)c1)c1ccc(Cl)cc1	none
COc1ccc(CC(=O)N2CCN(C(=O)Cc3ccc(OC)cc3)CC2)cc1	none
COC(=O)c1ccccc1NC(=O)CSc1nc(NC(=O)c2ccccc2)c2c(C)c(C)oc2n1	CYP2C19 inh 69, CYP2C9 inh 87
Cc1ccc(OCC(=O)NNC(=O)C2CCN(c3nc(C)cc(C)n3)CC2)cc1	none
CCC(Sc1nc2n[nH]c(C)c2c(=N)n1-c1cccc(Cl)c1C)C(=O)N(CC)CC (centres undefined)	CYP2C9 inh 59.2
CCCN(CCC)S(=O)(=O)c1ccc(C(=O)N2CCC(=O)c3ccccc32)cc1	none
CC(C)(C)N1CC(c2nc3ccccc3n2Cc2ccccc2)CC1=O (centres undefined)	CYP2C9 inh 79
C=C(C)CC1Nc2ccccc2NC1CC(=C)C (centres undefined)	none
COC(=O)c1cccc(N2C(=O)C(Cl)=C(N3CCOCC3)C2=O)c1	CYP2C19 inh 61
CCCCN(CCCNC(=O)c1c(C)cc(=O)oc1C)c1ccccc1	CYP2C19 inh 51.1, CYP2C9 inh 90.5
CCCN1Cc2cccc(C(=O)N3CCN(c4ccccc4)CC3)c2C1=O	CYP2C19 inh 50.1
CCOc1ccc(C(=O)CCNC(Cc2cnc[nH]2)C(=O)O)cc1 (centres undefined)	none (no result: CYP2C19 inh, CYP2C9 act, CYP2C19 activ, CYP2C9 inh)
CCc1nnc(NS(=O)(=O)c2ccc(N/C=C\C(=O)c3ccc(C)cc3)cc2)s1	CYP2C9 inh 87.7
O=S(=O)(c1ccc(-n2cnnn2)cc1)N(C1CCCCC1)C1CCCCC1	none
CC1CCCC(NC(=O)c2cn(C)c3ccc(S(=O)(=O)N4CCCC4)cc3c2=O)C1C (centres undefined)	CYP2C9 inh 72.9
O=C(CCCCn1c(=O)[nH]c2ccsc2c1=O)NCC1CCCO1 (centres undefined)	none
CCn1nnnc1Oc1ccc(Cl)cc1	none
O=C(c1ccc(C#CC2(O)CCCCC2)cc1)N1CCOCC1	none
